# In PubChem BioAssay (NCATS):
# Records with an inconclusive call do not appear. Values without a mark were called inactive. Activity calls are given as the source filed them. Calls follow the shape of the dose curve; as a rule, active = well fitted inhibition curve with a large enough effect; inconclusive = small, poorly fitted or top-dose-only effect; inactive = no such curve, though single readings can be large or run the other way.
# Molecular target: Cytochrome P450 2C9 (Homo sapiens) (UniProt P11712)
# Sequence (P11712 whole entry, looked up): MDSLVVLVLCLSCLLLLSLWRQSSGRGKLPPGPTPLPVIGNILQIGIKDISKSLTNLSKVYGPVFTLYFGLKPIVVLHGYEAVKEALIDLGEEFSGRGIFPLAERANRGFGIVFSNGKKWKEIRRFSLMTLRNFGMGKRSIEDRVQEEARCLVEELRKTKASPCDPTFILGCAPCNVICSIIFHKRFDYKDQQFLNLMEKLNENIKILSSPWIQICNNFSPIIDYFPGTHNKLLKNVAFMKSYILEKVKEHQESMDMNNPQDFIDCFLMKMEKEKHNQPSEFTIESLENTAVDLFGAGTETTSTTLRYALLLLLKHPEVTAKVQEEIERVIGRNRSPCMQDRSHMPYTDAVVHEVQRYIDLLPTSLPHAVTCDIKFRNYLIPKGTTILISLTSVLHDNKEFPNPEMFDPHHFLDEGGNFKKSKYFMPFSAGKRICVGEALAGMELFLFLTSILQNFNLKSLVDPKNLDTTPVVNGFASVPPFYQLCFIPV
# Test: qHTS Assay for Inhibitors and Substrates of Cytochrome P450 2C9 (AID 883); also: nearly all actives have a fitted effect of over 60% in size
# Details: recombinant CYP2C9, luciferin-H luminescence, 60 min; series mostly up to 57.1 µM; activity change, negative = inhibition: at the top concentration
# Method in brief: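 Human CYP2C9 (10nM) hydroxylated Luciferin-H (100uM, at its KM) to luciferin in 25mM KPO4. Compound was preincubated 10 min at 37C, then NADPH regeneration started a 60 min reaction at 37C. Luminescence was read after detection reagent, normalized to 57uM sulphaphenazole.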
# % is scaled to controls: 0 for no effect and ±100 for the full control effect; potency is read from the fitted curve at half-maximal effect.
Structure (SMILES),Potency,"activity change, negative = inhibition"
COc1c(-c2ccccc2)oc2c(ccc3occc32)c1=O,1 µM (active),–
C[C@@]12CC[C@@H]3c4ccc(O)cc4CC[C@H]3[C@H]1CC[C@H]2O,–,48.6% [at 25.6 µM]
COC(=O)C1C(c2ccccc2)C2C(=O)c3c(OC)cc(OC)cc3O[C@@]12c1ccc(OC)cc1 (stereo partly drawn),–,-4.65% [at 11.4 µM]
c1ccc(-c2cc3c(nc2-c2ccccc2)CCNC3)cc1,–,-10% [at 11.4 µM]
CC(C)C[C@H](NC(=O)N1CCCCCC1)C(=O)N[C@H](Cc1cn(C)c2ccccc12)C(=O)N[C@H](Cc1ccccn1)C(=O)O,6.31 µM (active),–
COCOc1ccc(Br)cc1C(=O)/C=C\c1ccc2c(c1)OCO2,2 µM (active),–
CC1Cc2c(cnc3c2CN(C)CC3)CO1 (stereo not drawn),–,12.6% [at 11.4 µM]
O=c1c2ccccc2c2ccccc2c(=O)n1-c1cc2c3ccccc3ccc2c2ccccc12,0.316 µM (active),–
CC(=O)c1c(O)c(C)c(O)c2c1OC1=CC(=O)[C@H](C(C)=O)C(=O)[C@]12C,0.0126 µM (active),–
CCCCCCCCCC[Si](C)(C)CCC(=O)N[C@@H](Cc1ccc(C)cc1)c1ccccc1,–,37.5%
Nc1nc(N)c2nc(CNc3ccc(C(=O)N[C@H](CCC(=O)O)C(=O)O)cc3)cnc2n1,–,44.2%
CN(C)CCC(=O)[C@@]1(O)CC[C@H]2[C@H]3CC=C4C[C@@H](O)CC[C@]4(C)[C@H]3CC[C@]21C,2.51 µM (active),–
CCC1CN2CCC1CC2C(Oc1cc2ccccc2c2ccccc12)c1ccnc2ccc(O)cc12 (stereo not drawn),–,22% [at 11.4 µM]
O=[N+]([O-])c1ccc(S(=O)(=O)Cc2ccccc2)c([N+](=O)[O-])c1,3.16 µM (active),–
C[C@H](Br)C(=O)c1ccc2cc(Br)c3ccccc3c2c1,–,58.8% [at 11.4 µM]
CN1CCc2nc(CO)c(CO)cc2C1,–,21.8% [at 11.4 µM]
O=C1C=CC(=O)c2c1ccc1c2ccc2ccccc21,1.26 µM (active),–

# Molecular target: Cytochrome P450 3A4 (Homo sapiens) (UniProt P08684)
# Test: qHTS Assay for Inhibitors and Substrates of Cytochrome P450 3A4 (AID 884); also: nearly all actives have a fitted effect of over 50% in size
# Details: recombinant CYP3A4, Luciferin-PPXE luminescence; series mostly up to 57.1 µM; activity change, negative = inhibition: at the top concentration
# Method in brief: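 Luminescent readout of luciferin produced by CYP3A4 (20 nM) dealkylation of Luciferin-PPXE, 25 uM (its KM). NADPH-driven reaction ran 60 min at RT after 10 min compound preincubation; data scaled to 57 uM ketoconazole as 100% inhibition.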
Structure (SMILES),Potency,"activity change, negative = inhibition"
COc1c(-c2ccccc2)oc2c(ccc3occc32)c1=O,3.16 µM (active),–
O=C1NO[C@H]2[C@@H]1CN[C@@H]2C(=O)O,–,-13.5%
C[C@@]12CC[C@H]3[C@@H](CCC4=CC(=O)CC[C@]43C)[C@H]1CC[C@H]2C(=O)CO,–,7.17% [at 25.6 µM]
COC(=O)C1C(c2ccccc2)C2C(=O)c3c(OC)cc(OC)cc3O[C@@]12c1ccc(OC)cc1 (stereo partly drawn),3.98 µM (active),–
C[C@@]12C=CC(=O)C=C1CC[C@@H]1C2=CC[C@]2(C)[C@@H]1CC[C@H]2C(=O)CN1CCN(c2cc(N3CCCC3)nc(N3CCCC3)n2)CC1,3.16 µM (active),–
COCOc1ccc(Br)cc1C(=O)/C=C\c1ccc2c(c1)OCO2,3.16 µM (active),–
CC1Cc2c(cnc3c2CN(C)CC3)CO1 (stereo not drawn),–,-13.4% [at 11.4 µM]
COC(=O)[C@H]1C(=O)c2ccccc2O[C@@](C(=O)OC)(c2ccccc2)[C@@H]1c1ccccc1,3.98 µM (active),–
CC(C)C1C(=O)N2CCCC2[C@]2(O)O[C@@](NC(=O)[C@@H]3C=C4c5cccc6[nH]cc(c56)C[C@H]4N(C)C3)(C(C)C)C(=O)N12 (stereo partly drawn),1.26 µM (active),–
COc1cc2c(cc1OC)C1C(=O)c3c(O)cc4c(c3OC1CO2)C=CC(C)(C)O4 (stereo not drawn),15.8 µM (active),–
COc1ccc2[nH]c(C(=O)c3ccccc3)cc2c1,7.94 µM (active),–
Clc1cc(Cl)c(Cl)c(Cl)c1Cl,–,14.8%
C[C@@]12CCC3c4ccc(O)cc4CCC3C1CCC2O (stereo partly drawn),–,-7.09%
CC1(C)C(=O)C=C[C@]2(C)C1CC(=O)[C@]1(C)C2CC[C@@]2(C)C(c3ccoc3)OC(=O)C3O[C@@]321 (stereo partly drawn),2.51 µM (active),–
COc1cc2c(cc1O)C(CCc1ccc(Cl)cc1)N(C)CC2 (stereo not drawn),–,-9.96%
CC1=CC[C@@H]2[C@@H](C1)c1c(O)cc(CC#CCCCNS(C)(=O)=O)cc1OC2(C)C,2.51 µM (active),–
CC(C)=CCCC(C)C1CC[C@@]2(C)C3=C(CC[C@@]12C)C1(C)CCC(O)C(C)(C)C1CC3 (stereo partly drawn),15.8 µM (active),–
COC(=O)[C@@H]1C[C@@]2(O)[C@@H](O)[C@@H](O)[C@@H](O)C[C@H]2N1Cc1cccnc1,–,-17.2%
CC(=O)[C@]1(O)CCC2C3C=C(Cl)C4=CC(=O)C5CC5[C@@]4(C)C3CC[C@]21C (stereo partly drawn),–,48.7%
Cc1[nH]cnc1CCN,–,-16%
CC(C)CC(N)C1(c2ccc(Cl)cc2)CCC1 (stereo not drawn),1.58 µM (active),–
